# According to the supplement of paper PMC4840960:
# Structures can show the parent of a compound that is named as a salt. ± gives the standard deviation of the averaged measurements.
# System: E18 rat cortical neuron-glia co-culture
# Assay: fiber score / MBP score (myelination specific beyond OL differentiation) (ratio); higher = more myelination-specific MBP alignment
# Conditions: 1 µM; treatment time: 8 days (DIV5-DIV13)
# Procedure, shortened: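 Primary E18 rat cortical co-cultures (papain-dissociated, 20,000 cells/well on poly-d-lysine/laminin 96-well plates) received library compounds at 1 or 5 µM in myelination medium from DIV5 to DIV13. Cells were fixed in 4 % paraformaldehyde and immunostained for MBP and Olig2 with DAPI, and four 10X fields per well in duplicate wells were analysed. The read-out is fiber score (continuous MBP fiber length per Olig2+ nucleus) divided by MBP score (thresholded MBP area × intensity per Olig2+ nucleus).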
row,SMILES,fiber score / MBP score
1,CO/N=C(\C(=O)N[C@@H]1C(=O)N2C(C(=O)O)=C(COC(N)=O)CS[C@H]12)c1ccco1 [Cefuroxime],0.749
2,CCN1CCN(c2cc3c(cc2F)c(=O)c(C(=O)O)cn3C2CC2)CC1 [Enrofloxacin],0.94
3,COC(=O)[C@H](c1ccccc1Cl)N1CCc2sccc2C1 [Clopidogrel],0.707
4,c1ccc2[nH]c(-c3cscn3)nc2c1 [Thiabendazole],1.05
5,Cn1nnc2c(C(N)=O)ncn2c1=O [Temozolomide],0.532
6,NC(N)=Nc1nc(CSCC/C(N)=N/S(N)(=O)=O)cs1 [Famotidine],0.875
7,CC(CN1c2ccccc2Sc2ccccc21)N(C)C (stereo not drawn) [Promethazine],0.678
8,CCCNC(=O)NS(=O)(=O)c1ccc(Cl)cc1 [Chlorpropamide],0.614
9,CCN1CCN(C(=O)N[C@@H](C(=O)N[C@@H]2C(=O)N3[C@@H]2SC(C)(C)[C@@H]3C(=O)O)c2ccccc2)C(=O)C1=O [Piperacillin],0.703
10,O=C(O[C@@H]1Cc2c(O)cc(O)cc2O[C@@H]1c1cc(O)c(O)c(O)c1)c1cc(O)c(O)c(O)c1 [Epigallocatechin gallate],0.732
11,COc1nc(C)nc(Cl)c1NC1=NCCN1 [Moxonidine],0.758
12,C[C@H]1c2cccc(O)c2C(=O)C2=C(O)[C@]3(O)C(=O)C(C(N)=O)=C(O)[C@@H](N(C)C)[C@@H]3[C@@H](O)[C@@H]21 [Doxycycline],0.798
13,Oc1ccc(C2CNCCc3c2cc(O)c(O)c3Cl)cc1 (stereo not drawn) [Fenoldopam],0.941
14,CCCSc1ccc2[nH]c(NC(=O)OC)nc2c1 [Albendazole],0.797
15,CC(=O)Oc1ccccc1C(=O)Nc1ncc([N+](=O)[O-])s1 [Nitazoxanide],1.18
16,CC1=Nc2ccc(Cl)cc2S(=O)(=O)N1 [Diazoxide],1.25
17,COc1ccc2c3c1O[C@H]1C[C@@H](O)C=C[C@@]31CCN(C)C2 [Galantamine],0.69
18,CO/N=C(\C(=O)N[C@@H]1C(=O)N2C(C(=O)O)=C(COC(C)=O)CS[C@H]12)c1csc(N)n1 [Cefotaxime],0.651
19,C[C@@H](c1ncncc1F)[C@](O)(Cn1cncn1)c1ccc(F)cc1F [Voriconazole],0.693

row,SMILES,fiber score / MBP score
1,C[C@@H]1C[C@H]2[C@@H]3CCC4=CC(=O)C=C[C@]4(C)[C@@]3(F)[C@@H](O)C[C@]2(C)[C@@]1(O)C(=O)CO [Dexamethazone],0.866
2,C=CC1=C(C(=O)O)N2C(=O)[C@@H](NC(=O)/C(=N\OCC(=O)O)c3csc(N)n3)[C@H]2SC1 [Cefixime],0.945
3,CN(C)CCOC(c1ccccc1)c1ccccc1 [Diphenhydramine],0.668
4,Cn1cnc([N+](=O)[O-])c1Sc1ncnc2[nH]cnc12 [Azathioprine],0.762
5,N=C(N)N [Guanidine],0.765
6,O=C1c2c(O)cc(O)cc2OC(c2ccc(O)c(O)c2)C1O (stereo not drawn) [Taxifolin],0.697
7,CN(C)CCC=C1c2ccccc2COc2ccccc21 [Doxepin],0.859 ± 0.061
8,Fc1ccc([C@@H]2CCNC[C@H]2COc2ccc3c(c2)OCO3)cc1 [Paroxetine],0.8051 ± 0.003
9,CCN1CC(CCN2CCOCC2)C(c2ccccc2)(c2ccccc2)C1=O (stereo not drawn) [Doxapram],0.83
10,CCN1CCC[C@H]1CNC(=O)c1c(O)c(Cl)cc(Cl)c1OC [Raclopride],1.05
11,CC[C@@H]1C(=O)OC[C@@H]1Cc1cncn1C [Pilocarpine],0.814
12,CC1CCN(CCCC(=O)c2ccc(F)cc2)CC1 [Melperone hydrochloride],0.816
13,CCCCN1CCCCC1C(=O)Nc1c(C)cccc1C (stereo not drawn) [Bupivacaine],0.752
14,CC(C)Cc1ccc(C(C)C(=O)O)cc1 (stereo not drawn) [Ibuprofen],0.67
15,COc1cc(C)c(Cc2cnc(N)nc2N)cc1OC [Ormetoprim],0.746
16,CCCc1cc(=O)[nH]c(=S)[nH]1 [Propylthiouracil],0.95
17,C#C[C@]1(O)CC[C@H]2[C@@H]3CCc4cc(O)ccc4[C@H]3CC[C@@]21C [Ethinyl Estradiol],0.608
18,NCCc1ccc(O)c(O)c1 [Dopamine],1.28
19,C[C@H](CS)C(=O)N1CCC[C@H]1C(=O)O [Captopril],0.773
